# Screening results as filed in PubChem BioAssay.
# Rows were chosen to be rich in hits. Some 8.2% of all compounds tested hit in one or more screens of this group.
# KB-V1 MDR tox – kills drug-selected multidrug resistant KB-V1 cells; KB-V1 MDR cells viability, CellTiter-Glo, 72 h; Potency, µM (titrated, usually from 46.1 µM), hits mostly cytotoxic; 400,000 compounds, 3.4% hits; AID 1347076; note: nearly all actives have a fitted effect of over 60% in size
#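 Luminescent ATP read-out (CellTiter-Glo, 10 min) measures survival of drug-selected KB-V1 MDR cells after 72 h, 37 degrees C compound exposure. Medium: phenol-red-free DMEM, 10% FBS. Values from fitted concentration-response curves.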
# ELG1 DNA repair – ELG1-dependent DNA repair inhibition; HEK293T ELG1-luciferase reporter, luminescence, 16 h; DNA damage induced by 5-fluorouridine; Potency, µM (top dose mostly 46.1 µM), actives largely listed as inhibitors; 330,000 compounds, 2.3% hits; AID 504467; note: nearly all actives have a fitted effect of over 55% in size
#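 Luminescence from the luciferase reporter, measured 30 min after ONE-Glo reagent at room temperature, was the read-out. Beforehand, 2,000 cells per well were exposed for 16 hr at 37 °C to 5-fluorouridine together with compound or vehicle.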
# KB-3-1 tox – KB-3-1 parental cell cytotoxicity; KB-3-1 viability, CellTiter-Glo ATP luminescence, 72 h; Potency, µM (doses to about 46.1 µM), actives largely listed as cytotoxic; 400,000 compounds, 1.4% hits; note: nearly all actives have a fitted effect of over 60% in size
#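 KB-3-1 cells, DMEM (no phenol red) + 10% FBS; compound by pin transfer, 72 h, 37 °C. Readout: CellTiter-Glo luminescence after 10 min. Data normalized, curve-fitted.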
# MCF10A rereplic – induces DNA re-replication in MCF 10a normal breast cells; MCF 10A DNA re-replication, Hoechst nuclear intensity, 48 h; Potency, µM (series often up to 46.1 µM), hits mostly activators; 350,000 compounds, 2.9% hits; AID 624296; note: nearly all actives have a fitted effect of over 50% in size
# SW480 rereplic – induces DNA re-replication in SW480 colon adenocarcinoma cells; SW480 DNA re-replication, Hoechst DNA content imaging, 48 h; Potency, µM (doses to about 46.1 µM), actives largely listed as activators; 340,000 compounds, 1.8% hits; note: nearly all actives have a fitted effect of over 55% in size
#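 250 cells/well; 23 nL cpd via pin tool; 48 hr, 37 C, 5% CO2; Hoechst 40 min; imager read of total nuclear intensity, ex 405/em 500-530 nm.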
# A number is an active result; – = inactive; ? = inconclusive; · = not tested or not shown; [ ] = remark or other dose. Calls come from the whole dose curve; as a rule, active = well fitted curve in the direction sought with a large enough effect; inconclusive = small, poorly fitted or top-dose-only effect, or another doubt; inactive = no such curve, though single readings can be large; an effect the other way counts as inactive or inconclusive.
SMILES,KB-V1 MDR tox,ELG1 DNA repair,KB-3-1 tox,MCF10A rereplic,SW480 rereplic
O=C(NC1=NCCS1)c1cccc(N2C(=O)c3ccccc3C2=O)c1,?,–,–,6.5µM,–
O=[N+]([O-])c1ccc2c(c1)-c1ccccc1C2=NO,?,·,–,–,–
O=C(Nc1ccc(NC(=O)c2sc3ccccc3c2Cl)cc1)c1ccco1,–,?,–,12µM,?
COc1ccc(-c2[nH]nc3nc(N4CCN(C(=O)c5ccoc5)CC4)cc(C(F)(F)F)c23)cc1,6.5µM,·,?,·,·
C=C(CC[C@@H](C)[C@H]1CCC2[C@]1(C)CC[C@]13C[C@@]14CCC(OC(=O)/C=C/c1ccc(O)c(OC)c1)C(C)(C)[C@@H]4CC[C@@]23C)C(C)C (stereo partly specified),·,·,·,–,–
Cc1ccc(Sc2ncccc2COC(=O)Nc2ccccc2)cc1,–,–,?,18µM,–
O=C1OCCN1C(=O)[C@H]1[C@H](c2ccccc2)C(c2ccccc2)=NN1c1ccccc1,–,–,–,20.6µM,–
CSC1=C(C#N)C(c2ccccc2Cl)C2=C(N1)c1ccccc1C2=O (stereo unspecified),–,–,–,?,–
COc1cc(/C=C(\C#N)C(=O)Nc2cc(C(F)(F)F)ccc2Cl)ccc1OCC(=O)Nc1cccc(C(F)(F)F)c1,–,–,–,20.6µM,?
Cc1cccc(NC(=O)CCN2CCN(C)CC2)c1,–,–,–,–,–
CC1CCCCN1C(=O)c1cc2nc(-c3ccccc3)cc(-c3ccccc3)n2n1 (stereo unspecified),?,16µM,–,?,?
CN(C)c1ccc(SC#N)cc1,–,18.3µM,–,–,–[9.22 µM]
CNc1ncnc2c1ncn2[C@H]1CN(CCc2ccccc2)C[C@@H](CO)O1,–,·,–,·,·
CCOC(=O)c1sc(-c2ccccc2)cc1NC(=O)Nc1ccc([N+](=O)[O-])cc1,?,6.51µM,?,–,–
Cc1ccc(C(=O)N/N=C2\CCc3ccccc32)c(C)c1,23µM,?,–,–,–
COc1cc(NC(=O)c2cc(-c3cccc(O)c3)on2)cc(OC)c1OC,–,?,11.6µM,–,–
CC1COc2ccccc2N1S(=O)(=O)c1ccc(Cl)cc1 (stereo unspecified),–,?,–,21µM,?
COc1ccc(OCc2nc(C#N)c(NCCCn3ccnc3)o2)cc1,–,–,–,–,–
O=C(CCc1ccccc1)NC(NC(=S)Nc1ccc(Cl)cc1)C(Cl)(Cl)Cl (stereo unspecified),–,–,18µM,–,?
Cc1ccc(NC(=O)c2nc(S(C)(=O)=O)ncc2N(Cc2ccco2)Cc2ccco2)cc1,–,·,–,·,·
Cc1ccc(CCNC(=O)c2cn(C)c3ccc(S(=O)(=O)N4CCC(C)CC4)cc3c2=O)cc1,–,·,?,·,·
O=C(NCc1ccccc1)C(=O)Nc1c2c(nn1-c1ccccc1)CSC2,–,·,–,·,·
Nc1ncnc2c1ncn2C1O[C@H](CO)[C@@H](O)[C@@H]1O (stereo partly specified),–,–,–,–,–
Cc1ccccc1NC1=NC2(CCCC2)N=C(N)N1,?,–,?,?,–
CCOC(=O)c1[nH]c(C=O)c(C(=O)OCC)c1C,?,–,–,12µM,5.8µM
SMILES,KB-V1 MDR tox,ELG1 DNA repair,KB-3-1 tox,MCF10A rereplic,SW480 rereplic
Cc1ccc(/C=C2\SC(=S)N(CCCC(=O)Nc3cccnc3)C2=O)cc1,23.1µM,?,?,?,?
CC(=O)N(C1=C(Cl)C(=O)c2ccccc2C1=O)C1CCCCC1,?,16µM,?,?,?
COc1ccc(-c2csc(NC(=O)c3c(C)noc3C)n2)cc1F,–,?,–,–,–
COc1cccc(/C=N/n2c(CO)nc3ccccc32)c1OC,?,?,–,?,–
O=C(Cn1nnc(-c2ccccc2F)n1)Nc1ccc2c(c1)OCCO2,–,?,–,–,–
COc1ccc(-c2cc3ccc(F)cc3cn2)cc1,–,?,–,?,–
O=C(Nc1cccc(-c2cccc(F)c2)c1)C1CCN(Cc2ccc(CO)o2)CC1,–,–,?,–,16µM
COc1ccc(C(=O)N2CCN(c3nc(C4CC4)nc4sc(C)c(C)c34)CC2)cc1,23µM,?,?,?,–
CC(C)c1cc(C(=O)N2CCCC(CCC(=O)N3CCN(c4ccccn4)CC3)C2)no1 (stereo unspecified),?,12µM,–,–,–
CCC(C)(C)n1nnnc1CN1CCC(NC(=O)c2ccc(Br)cc2)CC1,–,?,–,–,–
Cc1ccc(C(=O)O)cc1NC(=O)CN1C(=O)C2C3c4ccccc4C(Br)(c4ccccc43)C2C1=O (stereo unspecified),–,–,–,?,–
CC(=O)N1CCCc2cc(S(=O)(=O)CCC(=O)N3CCN(c4cccc(C)c4)C(C)C3)ccc21 (stereo unspecified),?,20.6µM,–,–,–
CN(c1cccc(Cl)c1)S(=O)(=O)c1cccc(C(=O)NCc2ccncc2)c1,–,–,–,–,–
COc1cc2c(cc1OC)C(c1ccc(Cl)cc1)N(c1cccc(C#N)c1)C(=O)C2 (stereo unspecified),–,·,–,·,·
Cc1ccccc1S(=O)Cc1ccc(C(=O)N2CCN(C3CCCCC3)CC2)o1 (stereo unspecified),?,·,–,·,·
C=C1NN(Cc2ccccc2)C(=O)N1c1ccc(OC)cc1,–,·,–,·,·
CCc1nc2ccc(C(=O)NC3CCN(Cc4ccccc4)CC3)cn2c1N(CC)Cc1cccc(Br)c1,8.2µM,·,?,·,·
Cc1noc(C)c1C(=O)Nc1nc(-c2ccc(F)c(F)c2)cs1,21µM,–,–,–,–
O=C(Cc1ccccc1)Nc1ccc(C(=O)NCC2COc3ccccc3O2)cc1 (stereo unspecified),–,–,–,–,–
Cn1c(SCC(=O)N/N=C/c2ccc([N+](=O)[O-])s2)nnc1-c1ccccc1,?,?,21µM,18µM,?
COc1ccccc1C(=O)Nc1c[nH]c(=O)[nH]c1=O,–,–,–,–,–
Cn1c(=O)[nH]c(=O)c2c1nc(Br)n2C/C=N/Nc1ccccc1,–,?,16.4µM,?,–
Cc1ccc(C2CC(c3ccccc3)=NN2c2ccc(S(N)(=O)=O)cc2)cc1 (stereo unspecified),–,·,?,·,·
Cc1cccc(NC(=O)C(c2cccc([N+](=O)[O-])c2)N2CCCCC2)c1 (stereo unspecified),15µM,–,–,–,–
COC(=O)c1ccc(NC(=O)Cn2c(=O)oc3ccccc32)cc1,–,·,–,·,·
CC(=O)Nc1ccc(S(=O)(=O)Nc2nc3ccccc3nc2Nc2ccc(O)c(C(=O)O)c2)cc1,–,–,–,–,–
